Screening data: PubChem BioAssay, several laboratories
Shown are actives, neighbours in structure and some others; about 1.1% of the full set was active somewhere.
ABCB6 inh 2 = blocks the human ABCB6 transporter | K562-ABCB6 porphyrin accumulation, flow cytometry, 1 h; hits give low values | actives 0.19% (n = 360,000) | AID 602162 | Q9NP58 | fluorescence ratio to DMSO, % at 10 µM;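 active means fluorescence ratio to DMSO below 75%, the collection mean minus 3 SD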;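 further: signal is porphyrin accumulated inside mitochondria; lower ratio means ABCB6 inhibition with less porphyrin fluorescence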
VLA-4 inh = inhibition in a human VLA-4 binding assay; P13612; VLA-4 expressing cells, ligand binding flow cytometry; inhibition, % (about 7 µM as worked out from the volumes in the protocol); actives 0.2% (n = 330,000); in the data active means inhibition above about 50%
Granule exo inh = lytic granule exocytosis inhibition. TALL-104 LAMP-1 surface exposure, flow cytometry; cells stimulated with thapsigargin and PMA. inhibition, % at 10 µM. actives 0.66% (n = 360,000). AID 651702;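 active means inhibition above about 55%, limit read from the data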
CaV13 ICDI inh = Primary screen for inhibitors of IQ motif and Ca2+-dependent inactivation inhibitor domain binding in CACNA1D, Förster resonance energy transfer in living cells, …; HEK cells, CFP/YFP FRET ICDI-IQ, plate reader, 10 min; percent FRET-ratio fall versus neutral wells; inhibition, % at 12.3 µM; actives 0.098% (n = 340,000);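 active means mean replicate inhibition of at least 30% and at least 1% of replicates passing that level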
VLA-4 mod pick = human VLA-4 allosteric modulation in cherry picked compounds. shares compounds with VLA-4 inh. U937 cells, HUTS-21 LIBS mAb binding, flow cytometry; LDV ligand present at threefold Kd. inhibition, % at 6.7 µM. actives 2% (n = 1,300); in the data active means inhibition above about 40%
Each line names hits and unclear results; the compound was inactive in the other large screens (follow-up assays come after a bar, where shown).

COC(=O)C1=C(C)Nc2c(c(=O)n(C)c(=O)n2C)C1c1ccc(Cl)cc1 (stereo not given)	none
Cc1nn(C)c(C)c1S(=O)(=O)N(CC(=O)Nc1ccc2c(c1)OCO2)c1ccc(C(C)C)cc1	none | VLA-4 mod pick inactive
C=CCNc1ncnc2c1cnn2-c1cccc(C)c1	VLA-4 inh 66 | VLA-4 mod pick inactive
COc1ccccc1NS(=O)(=O)c1ccc(C(=O)N2CCCC(C(F)(F)F)C2)cc1 (stereo not given)	none
C=C(C)C(=O)Nc1cccc(C2=NOC3(C2)C[C@@H](C(N)=O)N(C(=O)c2ccc(OC)cc2)C3)c1 (stereo not given in full)	none (no result: CaV13 ICDI inh)
Cc1ccnc(SCC(=O)N2CCC(C(N)=O)CC2)n1	VLA-4 inh 51 | VLA-4 mod pick inactive
Cc1c(NC(=O)C2CC=CCC2C(=O)O)c(=O)n(-c2ccccc2)n1C (stereo not given)	none (no result: CaV13 ICDI inh) | VLA-4 mod pick inactive
COc1ccc(N=C2Sc3ccccc3[C@@H]3C[C@H]4[C@H](CON4C)CN23)c(OC)c1	none (no result: ABCB6 inh 2, VLA-4 inh, Granule exo inh)
O=C(O)c1nn(Cc2ncc(-c3cccc(Cl)c3)o2)c(=O)c2ccccc12	none
COc1ccc(Cl)c(-c2cc(C(=O)Nc3ccccc3)[nH]n2)c1	none (no result: VLA-4 inh)
COc1ccc(S(=O)(=O)NC(=O)C2(C)CCN2C(=O)Cc2ccccc2Cl)cc1OC (stereo not given)	none (no result: VLA-4 inh)
O=C1C2C3C=CC(c4ccccc4)(C2C(=O)N1c1cccc(Cl)c1)C1C(=O)N(c2cccc(Cl)c2)C(=O)C31 (stereo not given)	VLA-4 inh 57 | VLA-4 mod pick inactive
CCn1c(SCC(=O)Nc2nc(C)cs2)nnc1C(NC(=O)c1ccccc1Cl)C(C)C (stereo not given)	none (no result: CaV13 ICDI inh) | VLA-4 mod pick inactive
O=C(N1CCN(c2ccccn2)CC1)N1c2ccccc2Sc2ccccc21	VLA-4 inh 67 | VLA-4 mod pick inactive
COc1ccccc1NC(=O)CN(c1ccc(C)cc1)S(=O)(=O)c1c(C)n[nH]c1C	none | VLA-4 mod pick inactive
Cc1cn(-c2cc(C(=O)Nc3ccc(C)c(NC(=O)N4CCNC4=O)c3)cc(C(F)(F)F)c2)cn1	VLA-4 inh 59 | VLA-4 mod pick inactive
CN(Cc1ccc2c(c1)CCCN2C)C(=O)[C@@H](Cc1ccccc1)NC(=O)[C@H]1O[C@@H](n2ccc(=O)[nH]c2=O)[C@H](O)[C@@H]1O	none (no result: ABCB6 inh 2, VLA-4 inh, Granule exo inh)
Cc1ccc(-c2noc(CCC(=O)NCC3CCCO3)n2)cc1 (stereo not given)	none
CCOC(=O)c1c(NC(=O)c2ccc(C)cc2)sc2c1CC(C)(C)NC2(C)C	none (no result: ABCB6 inh 2, Granule exo inh, CaV13 ICDI inh)
COc1ccccc1NS(=O)(=O)c1cc(NC(=O)CNC(=O)c2ccccc2)ccc1C	VLA-4 inh 53 | VLA-4 mod pick inactive
COC(=O)c1cc(=O)n(Cc2ccco2)c(=Nc2ccccc2)s1	none (no result: ABCB6 inh 2, VLA-4 inh, Granule exo inh)
CCC(=NCCc1c(C)[nH]c2ccc(C)cc12)C1=C(O)CC(c2ccccc2)CC1=O (stereo not given)	none | VLA-4 mod pick inactive
COC(=O)c1cc(C(=O)c2cc(Br)ccc2O)coc1=N	none
Cc1nc2cc(-c3ccc(Cl)cc3)nn2c(C)c1CCC(=O)NCc1ccco1	VLA-4 inh 52 | VLA-4 mod pick inactive
CCCCS(=O)(=O)N1C2=NC(C(=O)OCC)=C(C(=O)OCC)C3N(Cc4ccc(Br)cc4)c4ccccc4[C@]23C[C@H]1C(=O)OC (stereo not given in full)	none (no result: ABCB6 inh 2, VLA-4 inh, Granule exo inh)
CCOC(=O)N1CCN(C(=O)c2cccc(NC3=NC4CS(=O)(=O)CC4S3)c2)CC1 (stereo not given)	none | VLA-4 mod pick inactive
O=C(C(=O)N1CCN(S(=O)(=O)c2ccc(OC(F)(F)F)cc2)CC1)c1cccc(C(F)(F)F)c1	none (no result: ABCB6 inh 2, VLA-4 inh, Granule exo inh)
O=C(c1ccco1)N1CCN(C(=O)c2cc(-c3ccncc3)nc3ccc(Br)cc23)CC1	none | VLA-4 mod pick inactive
C[C@@H]1ON(C)[C@H]2C[C@H]3c4[nH]c5c(-c6cccc(Cl)c6)cccc5c4CCN3C(=O)[C@@H]12	none (no result: ABCB6 inh 2, VLA-4 inh, Granule exo inh)
O=C(c1cccc(NC2=NC3CS(=O)(=O)CC3S2)c1)N1CCN(c2ncccn2)CC1 (stereo not given)	none | VLA-4 mod pick inactive
O=C(CNc1ccccc1)N/N=C/c1c(O)ccc2ccccc12	VLA-4 inh 50 | VLA-4 mod pick inactive
Cc1ccccc1NC(=O)c1ccc2nc(N3CCOCC3)sc2c1	none | VLA-4 mod pick inactive
CC(C)CCn1c(C(C)O)nc2ccccc21 (stereo not given)	VLA-4 inh 87 | VLA-4 mod pick inactive
O=C(c1cc(-c2ccco2)nc2ccccc12)N1CCN(Cc2ccccc2)CC1	none | VLA-4 mod pick inactive
CCCNC(=O)Cn1c(=O)oc2cc(S(=O)(=O)N3CCCC3)ccc21	VLA-4 inh 57 | VLA-4 mod pick inactive
COC(=O)c1cc2c(c3c4cc(F)ccc4n(S(=O)(=O)c4cccc(C)c4)c13)C(=O)N(Cc1ccc(N(C)C)cc1)C2	none (no result: ABCB6 inh 2, VLA-4 inh, Granule exo inh)
COCCNc1nc(-c2ccc(OC)cc2)c(-c2ccc(OC)cc2)s1	none
CCCc1cc(=O)[nH]c(-n2[nH]c3c(c2=O)CCCC3)n1	none | VLA-4 mod pick inactive
CCC(CO)NCCNC(CC)CO (stereo not given)	VLA-4 inh 50 | VLA-4 mod pick inactive
COC(=O)c1ccc(NC(=O)CN(c2ccc(C)cc2)S(=O)(=O)c2c(C)nn(C)c2C)cc1	none | VLA-4 mod pick inactive
COc1cc2c(cc1OC)[C@@H](NC(=O)c1ccncc1)[C@H](C)[C@H]2c1ccccc1	none (no result: ABCB6 inh 2, VLA-4 inh, Granule exo inh)
COc1ccc(NC(=O)Nc2ccc(F)cc2)cn1	none | VLA-4 mod pick inactive
COCCN(Cc1cc2cc3c(cc2nc1Cl)OCO3)C(=O)Nc1ccc(F)cc1	none
CC1(Cc2ccc(OC(F)(F)F)cc2)C(=O)Nc2ccc(OC(F)(F)F)cc21 (stereo not given)	none (no result: VLA-4 inh)
CC(C)CCNC(=O)C1CCN(c2nnc(-n3cccc3)s2)CC1	none
CC1=C(C(=O)OCC2CCCO2)C(c2ccncc2)C2=C(CCCC2=O)N1 (stereo not given)	VLA-4 inh 92 (no result: CaV13 ICDI inh) | VLA-4 mod pick inactive
CC1=CC(c2ccccc2)=Nc2ccc(C)cc2N1	VLA-4 inh 66 | VLA-4 mod pick inactive
O=C(NCCC1=CCCCC1)C1CCN(c2nnc(-n3cccc3)s2)CC1	VLA-4 inh 56 | VLA-4 mod pick inactive
COC1=CC(=O)C[C@@H](C)[C@]12Oc1c(Cl)c(OC)cc(OC)c1C2=O	VLA-4 inh 54 | VLA-4 mod pick inactive
COc1ccc(Cn2c(=N)c(C(=O)NC3CCCCC3)cc3c(=O)n4ccccc4nc32)cc1	none
COc1ccc(Cc2nc3ccc(S(=O)(=O)N4CCOCC4)cc3[nH]2)cc1OC	none
CC(Sc1nc2ccc(C(=O)c3ccccc3)cc2[nH]1)C(=O)O (stereo not given)	none
CCCCN(CC)Cc1ccc(CNC(=S)Nc2cccc(F)c2)o1	none
